From PubChem BioAssay (EPA / NIEHS) come the findings set out here.

Calls of active or inactive are those of the source. Rule for the calls: active = hit-call score of the fitted dose curve at least 0.9, where 1 is the maximum; inactive = score below 0.9.

In general, AC50 refers to the concentration giving half of the maximal activity seen.

Read-out in assay [1]: Tissue Factor, F3 (gene 2152)
Kind of assay: BSK_CASM3C_TissueFactor: BioMAP Diversity Plus: CASM3C Assay for Tissue Factor Biomarker Activity (AID 2283052).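 Note: cell surface tissue factor protein level read by ELISA.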 As to conditions: primary human coronary artery smooth muscle cells; actives raise or lower the signal.

Read-out in assay [2]: Interferon-gamma inducible Protein 10 (IP10), CXCL10 (gene 3627)
The assay is described as follows: BSK_hDFCGF_IP10: BioMAP Diversity Plus: hDFCGF Assay for Interferon-gamma inducible Protein 10 (IP10) Biomarker Activity (AID 2283053). As to conditions: primary human foreskin fibroblasts; actives raise or lower the signal. Summed up:
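Human foreskin fibroblast primary cells (hDFCGF system) were dosed with chemical and assayed at 24 h; IP-10 measured by ELISA. Activity fitted bidirectionally relative to DMSO negative control as baseline.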

Read-out in assay [3]: Urokinase-type plasminogen activator receptor (uPAR), PLAUR (gene 5329)
The assay is described as follows: BSK_CASM3C_uPAR: BioMAP Diversity Plus: CASM3C Assay for Urokinase-type plasminogen activator receptor (uPAR) Biomarker Activity (AID 2283054).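 Note: cell-surface uPAR protein level quantified by ELISA.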 As to conditions: primary human coronary artery smooth muscle cells; actives raise or lower the signal.

Read-out in assay [4]: Vascular cell adhesion molecule 1 (VCAM1), VCAM1 (gene 7412)
The assay is described as follows: BSK_CASM3C_VCAM1: BioMAP Diversity Plus: CASM3C Assay for Vascular cell adhesion molecule 1 (VCAM1) Biomarker Activity (AID 2283055).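 Note: VCAM-1 protein level quantified by ELISA on the cells.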 The conditions noted are these: primary human coronary artery smooth muscle cells; actives raise or lower the signal.

Read-out in assay [5]: Collagen III, COL3A1 (gene 1281)
The assay is described as follows: BSK_hDFCGF_CollagenIII: BioMAP Diversity Plus: hDFCGF Assay for Collagen III Biomarker Activity (AID 2283056). The conditions noted are these: primary human foreskin fibroblasts; actives raise or lower the signal. Summed up:
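hDFCGF primary human dermal fibroblasts; 24 h chemical exposure; collagen III by ELISA; bidirectional curve fit vs DMSO baseline (gain or loss of signal).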

Read-out in assay [6]: Epidermal growth factor receptor (EGFR), EGFR (gene 1956)
Kind of assay: BSK_hDFCGF_EGFR: BioMAP Diversity Plus: hDFCGF Assay for Epidermal growth factor receptor (EGFR) Biomarker Activity (AID 2283057). As to conditions: primary human foreskin fibroblasts; actives raise or lower the signal. Summed up: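 Primary human foreskin fibroblasts were exposed to compound for 24 h, after which cell-surface EGFR was quantified by ELISA. Activity was fitted bidirectionally against the DMSO negative control as baseline.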

Read-out in assay [7]: Interleukin-8 (IL8), CXCL8 (gene 3576)
The assay is described as follows: BSK_hDFCGF_IL8: BioMAP Diversity Plus: hDFCGF Assay for Interleukin-8 (IL8) Biomarker Activity (AID 2283058). The conditions noted are these: primary human foreskin fibroblasts; actives raise or lower the signal. Summed up:
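ELISA read-out of IL-8 from primary human foreskin fibroblast cultures taken 24 h after dosing; values are bidirectional fits relative to DMSO vehicle.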

The nature of assay [8]: BSK_hDFCGF_Proliferation: Cell Proliferation Assessment in the BioMAP Diversity Plus: hDFCGF Assay (AID 2283059).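 Note: curves fitted for both rise and fall of signal versus DMSO baseline.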 The conditions noted are these: primary human foreskin fibroblasts. Summed up: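 Primary human foreskin fibroblasts, sub-confluent; […]; 10% TCA fix, 0.1% SRB stain, A560 total protein. Gain/loss fitted bidirectionally vs DMSO control.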
Read-out in assay [9]: Macrophage colony-stimulating factor (MCSF), CSF1 (gene 1435)
Kind of assay: BSK_hDFCGF_MCSF: BioMAP Diversity Plus: hDFCGF Assay for Macrophage colony-stimulating factor (MCSF) Biomarker Activity (AID 2283060). As to conditions: primary human foreskin fibroblasts; actives raise or lower the signal. Summed up:
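ELISA read-out of M-CSF in human dermal foreskin fibroblast cultures, 24 h after chemical dosing; gain or loss of signal fitted bidirectionally relative to DMSO baseline.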

Assay [10] is described as follows: BSK_hDFCGF_SRB: Viability Assessment in the BioMAP Diversity Plus: hDFCGF Assay (AID 2283061).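 Note: cells exposed to compound for 24 h before the read.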 The conditions noted are these: primary human foreskin fibroblasts. The method in brief: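 Primary human foreskin fibroblasts; 24 h post-dose; fixed 10% TCA, stained 0.1% SRB, A560 read; total protein as overt cytotoxicity measure; curves fit bidirectionally vs DMSO control.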

Read-out in assay [11]: Monokine induced gamma interferon (MIG), CXCL9 (gene 4283)
Kind of assay: BSK_hDFCGF_MIG: BioMAP Diversity Plus: hDFCGF Assay for Monokine induced gamma interferon (MIG) Biomarker Activity (AID 2283063). As to conditions: primary human foreskin fibroblasts; actives raise or lower the signal. The method in brief: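 Fibroblasts (human foreskin, primary) dosed, 24 h, MIG by ELISA; fit bidirectional vs DMSO.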

Read-out in assay [12]: Matrix Metallopeptidase 1 (MMP1), MMP1 (gene 4312)
Kind of assay: BSK_hDFCGF_MMP1: BioMAP Diversity Plus: hDFCGF Assay for Matrix Metallopeptidase 1 (MMP1) Biomarker Activity (AID 2283064). The conditions noted are these: primary human foreskin fibroblasts; actives raise or lower the signal. Summed up: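 Primary human foreskin fibroblasts exposed to chemicals for 24 h; MMP1 measured by ELISA. Cytotoxicity tracked by SRB staining in parallel cultures; bidirectional fit relative to DMSO.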

Read-out in assay [13]: Vascular cell adhesion molecule 1 (VCAM1), VCAM1 (gene 7412)
Kind of assay: BSK_hDFCGF_VCAM1: BioMAP Diversity Plus: hDFCGF Assay for Vascular cell adhesion molecule 1 (VCAM1) Biomarker Activity (AID 2283065).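 For AC50: VCAM-1 protein level quantified by ELISA after 24 h chemical exposure.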 The conditions noted are these: primary human foreskin fibroblasts; actives raise or lower the signal. Summed up: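 ELISA read-out of VCAM-1 on human skin fibroblasts, 24 h post-dose; gain or loss of signal fitted bidirectionally against DMSO baseline.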

Read-out in assay [14]: Plasminogen activator inhibitor-1 (PAI1), SERPINE1 (gene 5054)
The assay is described as follows: BSK_hDFCGF_PAI1: BioMAP Diversity Plus: hDFCGF Assay for Plasminogen activator inhibitor-1 (PAI1) Biomarker Activity (AID 2283066). The conditions noted are these: primary human foreskin fibroblasts; actives raise or lower the signal. The method in brief: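 Human foreskin fibroblasts in the hDFCGF system were dosed with compound for 24 h; PAI-1 was quantified by ELISA. Bidirectional curve fitting used DMSO as negative control and baseline.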

Read-out in assay [15]: Intercellular Adhesion Molecule 1 (ICAM1), ICAM1 (gene 3383)
The assay is described as follows: BSK_KF3CT_ICAM1: BioMAP Diversity Plus: KF3CT Assay for Intercellular Adhesion Molecule 1 (ICAM1) Biomarker Activity (AID 2283067). As to conditions: primary human keratinocytes with fibroblasts; actives raise or lower the signal. The method in brief:
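ELISA readout of ICAM-1; KF3CT human skin co-culture (keratinocytes + foreskin fibroblasts), 24 h post-dose; gain/loss fit vs DMSO baseline.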

Read-out in assay [16]: Interferon-gamma inducible Protein 10 (IP10), CXCL10 (gene 3627)
The assay is described as follows: BSK_KF3CT_IP10: BioMAP Diversity Plus: KF3CT Assay for Interferon-gamma inducible Protein 10 (IP10) Biomarker Activity (AID 2283068). As to conditions: primary human keratinocytes with fibroblasts; actives raise or lower the signal. Summed up:
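In a primary skin co-culture of keratinocytes and fibroblasts, IP-10 is quantified by ELISA at 24 h after dosing. SRB staining of parallel wells monitors overt toxicity. Curves are fitted both directions against DMSO.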

Assay [17] can be described thus: BSK_KF3CT_SRB: Viability Assessment in the BioMAP Diversity Plus: KF3CT Assay (AID 2283069).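 Note: total protein by sulforhodamine B staining as a cytotoxicity measure; read 24 h after compound addition.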 The conditions noted are these: primary human keratinocytes with fibroblasts. Summed up: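 Human keratinocyte and foreskin fibroblast co-culture exposed to chemical for 24 h. Total protein measured in parallel cultures by 0.1% sulforhodamine B staining after 10% TCA fixation, read at 560 nm; bidirectional fit relative to DMSO.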

Read-out in assay [18]: Interleukin-1 alpha (IL1a), IL1A (gene 3552)
The assay is described as follows: BSK_KF3CT_IL1a: BioMAP Diversity Plus: KF3CT Assay for Interleukin-1 alpha (IL1a) Biomarker Activity (AID 2283070). As to conditions: primary human keratinocytes with fibroblasts; actives raise or lower the signal. Summed up:
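Primary human keratinocyte plus foreskin fibroblast co-culture, dosed and measured at 24 h in 96-well plates. IL-1a level quantified by ELISA; bidirectional fit relative to DMSO.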

Read-out in assay [19]: TIMP metallopeptidase inhibitor 2 (TIMP2), TIMP2 (gene 7077)
The assay is described as follows: BSK_KF3CT_TIMP2: BioMAP Diversity Plus: KF3CT Assay for TIMP metallopeptidase inhibitor 2 (TIMP2) Biomarker Activity (AID 2283071). As to conditions: primary human keratinocytes with fibroblasts; actives raise or lower the signal. The method in brief: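 Human primary keratinocyte/foreskin fibroblast co-culture dosed with chemical and sampled at 24 h. TIMP-2 levels quantified by ELISA; bidirectional fitting against DMSO negative control as baseline.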

Consider `CCCCOCCO`, for which the result in assay [1], in assay [2], in [3], in assay [4], in assay [5] and in assay [6] was inactive. Besides, the result in assay [7], in assay [8], in assay [9], in [10], in [11] and in assay [12] was inactive. The outcome in assay [13], in [14], in [15], in assay [16], in [17] and in assay [18] was inactive. Besides, the result in [19] was inactive.
Turning to `CC(C)(C)CC(C)(C)c1ccc(O)c(-n2nc3ccccc3n2)c1`, the result in assay [1], in assay [3], in assay [4], in assay [5], in assay [7] and in assay [12] was inactive. In addition, the outcome in assay [15], in assay [16], in assay [17], in assay [18] and in assay [19] was inactive. Moreover, the AC50 in [2] was 14.6 µM (active); in assay [6], 14.2 µM (active); in [8], 6.71 µM (active); in assay [9], 5.47 µM (active); in [10] it was 9.39 µM (active); in assay [11], 7.74 µM (active). The figures for the AC50 in [13] and in assay [14] were 15.8 µM (active) and 11.3 µM (active), respectively.
For the compound `CC1=C(/C=C/C(C)=C/C=C/C(C)=C/C(=O)O)C(C)(C)CCC1`, the result in assay [1], in [3] and in assay [6] was inactive. For the same compound, the AC50 in assay [2] was 30.2 µM (active); in assay [4], 20 µM (active); in assay [5] it was 15 µM (active); in assay [7] it was 38.9 µM (active); in [8], 7.76 µM (active); in assay [9], 25.2 µM (active). Moreover, the AC50 in assay [10] was 34.5 µM (active); in assay [11], 31.8 µM (active); in [13] it was 18.5 µM (active); in assay [14], 20 µM (active); in assay [15] it was 30.6 µM (active); in [16], 25.6 µM (active). In addition, the AC50 in [17] is 32.8 µM (active); in [18], 33.6 µM (active); in assay [19] it was 32.3 µM (active).
Regarding `COCC(C)OCC(C)O` (stereo not given), the result in assay [1], in [2], in [3], in [4], in assay [5] and in assay [6] was inactive. Further, the result in assay [7], in [8], in assay [9], in [10], in assay [11] and in assay [13] was inactive. The outcome in assay [14], in assay [15], in assay [16], in assay [17], in assay [18] and in assay [19] was inactive.
`CCc1ccc(CCOc2ccc(CC3SC(=O)NC3=O)cc2)nc1` (stereo not given): the result in [1], in assay [2], in assay [3], in assay [4], in assay [5] and in [6] was inactive. The outcome in [7], in assay [8], in assay [9], in assay [10], in assay [11] and in assay [13] was inactive. Also, the result in assay [14], in [15], in assay [16], in assay [17], in assay [18] and in assay [19] was inactive.
In the case of `Cc1cc(CCN2CCN(c3nsc4ccccc34)CC2)cc2c1NC(=O)CC2(C)C`, the AC50 is 29.6 µM (active) in assay [1]; 11.5 µM (active) in assay [2]; 31.1 µM (active) in assay [3]; 29.4 µM (active) in assay [4]; 9.12 µM (active) in assay [5]; 11.3 µM (active) in assay [7]. The AC50 was 7.83 µM (active) in assay [8]; 10.8 µM (active) in assay [9]; 13.4 µM (active) in [10]; 10.9 µM (active) in [11]; 8.43 µM (active) in [12]; 5.57 µM (active) in [13]. The AC50 in [14] was 14.6 µM (active); in assay [15] it was 29.6 µM (active); in assay [16], 33.4 µM (active); in [17], 11.7 µM (active); in [18], 26.6 µM (active); in assay [19] it was 20 µM (active). Also, in assay [6], the result was inactive.
For the compound `NC(=O)N(O)[C@@H]1C=C[C@H](Oc2cccc(Oc3ccc(F)cc3)c2)C1`, the result in assay [1], in assay [3], in [4], in assay [5], in assay [6] and in assay [7] was inactive. Besides, the result in assay [10], in assay [11], in assay [12], in assay [14], in [15] and in [17] was inactive. Besides, the outcome in assay [18] and in assay [19] was inactive. In addition, the AC50 is 20 µM (active) in [2]; 13.3 µM (active) in [8]; 3.97 µM (active) in [9]; 8.65 µM (active) in [13]; 20 µM (active) in assay [16].
